Composite z-score and z-score data for eight molecules are collected here from PubChem BioAssay.

In assay [1] the test system is Plasmodium falciparum Sir2 (PF13_0152, Sir2A). The experiment in a line: Plasmodium falciparum Sir2A binding compounds – biochemical, small-molecule microarray, 635 nm fluorescence, primary screen (AID 1098).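 Further: score merges spot fluorescence intensity with its signal-to-noise ratio.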 As to conditions: fluorescence 635 nm, higher = more signal.
Assay [2] is described as follows: probe aDKK1 binding to arrayed compounds – biochemical, biotinylated probe, 635/667 nm fluorescence, primary screen (AID 1099).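 Further: score merges 667nm spot fluorescence with signal to noise across triplicate slides.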 As to conditions: small-molecule microarray, higher = more signal.
The nature of assay [3]: probe aCHRDL2 binding to arrayed compounds – biochemical, biotinylated probe, 635/667 nm fluorescence, primary screen (AID 1100). The conditions noted are these: small-molecule microarray, higher = more signal.
Assay [4] in a line: change in splice reporter luminescence, either direction, cell-based, HEK293, spliceosome inhibition project, primary screen (AID 1101).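 Further: HEK293 cells carrying a splicing-competent luciferase reporter gene; test concentration not given here.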 The conditions noted are these: HEK293 splicing luciferase reporter, 24 h, higher = more signal, called active from +8 up or from −8 down. (In general: Reporter assays use an easily measured gene product as a stand-in for the process of interest.)

The target in assay [5] is Fibroblast growth factor 10 (Homo sapiens) (UniProt O15520). Nature of the assay: compounds binding fibroblast growth factor 10 – biochemical, small-molecule microarray, 635 nm fluorescence, primary screen (AID 1102). The conditions noted are these: FGF10 binding, fluorescence 635 nm, higher = more signal.
For assay [6], the system named is glycogen synthase kinase-3 (GSK3A per assay name; protocol says GSK3B). The experiment in a line: compounds binding glycogen synthase kinase-3 – biochemical, small-molecule microarray, 635 nm fluorescence, GSK3A, primary screen (AID 1103). Further: the record names both GSK3A and GSK3B. As to conditions: fluorescence 635 nm, higher = more signal.
Assay [7] concerns the target Epidermal growth factor receptor (Homo sapiens) (UniProt P00533). The experiment in a line: compounds binding epidermal growth factor receptor – biochemical, small-molecule microarray, 635 nm fluorescence, primary screen (AID 1104).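 Further: score merges 667 nm emission intensity with spot signal to noise over triplicate slides.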 As to conditions: EGFR binding, higher = more signal.
Assay [8] has as its target Follistatin-related protein 3 (Homo sapiens) (UniProt O95633). The experiment in a line: compounds binding follistatin-related protein 3 – biochemical, small-molecule microarray, 635 nm fluorescence, primary screen (AID 1105).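 Further: score merges emission near 667 nm and signal to noise per printed spot across three slides.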 As to conditions: FSTL3 binding, higher = more signal.
Assay [9] concerns the target Dickkopf-related protein 1 (Homo sapiens) (UniProt O94907). The experiment in a line: small molecules binding DKK1 protein – biochemical, small-molecule microarray, 635 nm fluorescence scan, primary screen (AID 1106).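 Further: score merges emission near 667 nm with signal to noise over three replicate slides.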 The conditions noted are these: higher = more signal.
The subject of assay [10] is Inhibin beta A chain (activin A). The experiment in a line: small molecules binding activin A – biochemical, small-molecule microarray, 635 nm fluorescence scan, primary screen (AID 1107).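 Further: mouse activin A protein probed at 4.33 µg/mL on printed slides; score merges bound-protein fluorescence near 667 nm with spot signal-to-noise.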 As to conditions: INHBA, higher = more signal.
The test system of assay [11] is Human papillomavirus type 1a protein E7 (residues 44-93). The experiment in a line: small molecules binding HPV E7 44-93 – biochemical, small-molecule microarray, residues 44-93, 635 nm fluorescence, primary screen (AID 1108).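 Further: E7 fragment applied at 1 µg/mL in TBST for 1 h at 4 C; score combines spot fluorescence with its signal to noise ratio.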 As to conditions: fluorescence 635 nm, higher = more signal.
Assay [12] can be described thus: hepatitis C replication reporter changes, two-sided – Huh7 cells, luciferase reporter, HCV replication inhibitor project, primary screen (AID 1109).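 Further: huh7 hepatoma cells harbouring a luciferase neomycin HCV replicon reporter; luciferase luminescence as measure of HCV replicon replication; test concentration not given here.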 As to conditions: Huh7 HCV replicon luciferase reporter, 48 h; higher = more signal.
Assay [13] concerns the target Left-right determination factor 2 (Homo sapiens) (UniProt O00292). Nature of the assay: small molecules binding LEFTY2 protein – biochemical, small-molecule microarray, 635 nm fluorescence scan, primary screen (AID 1110). As to conditions: higher = more signal.
Assay [14] concerns the target Calmodulin-1 (Homo sapiens) (UniProt P0DP23). Nature of the assay: small molecules binding calmodulin-1 with EGTA – biochemical, small-molecule microarray, Cy5-labelled CALM1, profiling panel (AID 1111).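 Further: labelled calmodulin applied in Tris saline Tween buffer holding calcium plus EGTA and DTT.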 As to conditions: Cy5-CALM1 binding fluorescence, higher = more signal.
The target is the same in assay [15]. The experiment in a line: small molecules binding Ca-loaded calmodulin-1 – biochemical, small-molecule microarray, Cy5-labelled CALM1, plus calcium, artefact control for SMM control-protein annotation, profiling panel (AID 1112).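 Further: score merges spot fluorescence with signal to noise from triplicate slides.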 As to conditions: Cy5-CALM1 binding fluorescence, higher = more signal.
Assay [16] is described as follows: probe aWnt5a binding to arrayed compounds – biochemical, biotinylated probe, 635/667 nm fluorescence, primary screen (AID 1113).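 Further: score merges 667 nm fluorescence intensity with signal-to-noise per printed feature.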 As to conditions: small-molecule microarray, higher = more signal.
Assay [17] can be described thus: probe aShh binding to arrayed compounds – biochemical, biotinylated probe, 635/667 nm fluorescence, primary screen (AID 1114).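 Further: probe is biotin-labelled aShh protein from a stem cell growth factor screen; measures binding of labelled protein to compounds printed on the slide; score merges feature fluorescence at 667 nm with signal-to-noise.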 As to conditions: small-molecule microarray, higher = more signal.
Assay [18] in a line: probe aNog binding to arrayed compounds – biochemical, biotinylated probe, 635/667 nm fluorescence, primary screen (AID 1115).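 Further: probe is biotinylated aNog protein used at 0.15 µg/mL for 1 h at 4 C; z-score combines 667 nm fluorescence of each spot with its signal to noise.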 As to conditions: small-molecule microarray, higher = more signal.
Assay [19] has as its target Torsin-1A-interacting protein 1 (Homo sapiens) (UniProt Q5JTV8). The experiment in a line: compound microarray binding of lysate hLAP1 – cell lysate, small-molecule microarray, COS7 lysate, 635/667 nm fluorescence, primary screen (AID 1116). As to conditions: 635 nm fluorescence, higher = more signal.
Assay [20] addresses Alpha-bungarotoxin (Bungarus multicinctus) (UniProt P60615). The experiment in a line: compounds binding labelled alpha-BTX control protein – biochemical, small-molecule microarray, Alexa647 label, 635/667 nm fluorescence, artefact control for SMM control protein annotation, profiling panel (AID 1117). The conditions noted are these: alpha-BTX-A647 binding fluorescence, higher = more signal.

Calls of active or inactive are those of the source.

Epidermal growth factor receptor (Homo sapiens), sequence (P00533 whole entry, looked up): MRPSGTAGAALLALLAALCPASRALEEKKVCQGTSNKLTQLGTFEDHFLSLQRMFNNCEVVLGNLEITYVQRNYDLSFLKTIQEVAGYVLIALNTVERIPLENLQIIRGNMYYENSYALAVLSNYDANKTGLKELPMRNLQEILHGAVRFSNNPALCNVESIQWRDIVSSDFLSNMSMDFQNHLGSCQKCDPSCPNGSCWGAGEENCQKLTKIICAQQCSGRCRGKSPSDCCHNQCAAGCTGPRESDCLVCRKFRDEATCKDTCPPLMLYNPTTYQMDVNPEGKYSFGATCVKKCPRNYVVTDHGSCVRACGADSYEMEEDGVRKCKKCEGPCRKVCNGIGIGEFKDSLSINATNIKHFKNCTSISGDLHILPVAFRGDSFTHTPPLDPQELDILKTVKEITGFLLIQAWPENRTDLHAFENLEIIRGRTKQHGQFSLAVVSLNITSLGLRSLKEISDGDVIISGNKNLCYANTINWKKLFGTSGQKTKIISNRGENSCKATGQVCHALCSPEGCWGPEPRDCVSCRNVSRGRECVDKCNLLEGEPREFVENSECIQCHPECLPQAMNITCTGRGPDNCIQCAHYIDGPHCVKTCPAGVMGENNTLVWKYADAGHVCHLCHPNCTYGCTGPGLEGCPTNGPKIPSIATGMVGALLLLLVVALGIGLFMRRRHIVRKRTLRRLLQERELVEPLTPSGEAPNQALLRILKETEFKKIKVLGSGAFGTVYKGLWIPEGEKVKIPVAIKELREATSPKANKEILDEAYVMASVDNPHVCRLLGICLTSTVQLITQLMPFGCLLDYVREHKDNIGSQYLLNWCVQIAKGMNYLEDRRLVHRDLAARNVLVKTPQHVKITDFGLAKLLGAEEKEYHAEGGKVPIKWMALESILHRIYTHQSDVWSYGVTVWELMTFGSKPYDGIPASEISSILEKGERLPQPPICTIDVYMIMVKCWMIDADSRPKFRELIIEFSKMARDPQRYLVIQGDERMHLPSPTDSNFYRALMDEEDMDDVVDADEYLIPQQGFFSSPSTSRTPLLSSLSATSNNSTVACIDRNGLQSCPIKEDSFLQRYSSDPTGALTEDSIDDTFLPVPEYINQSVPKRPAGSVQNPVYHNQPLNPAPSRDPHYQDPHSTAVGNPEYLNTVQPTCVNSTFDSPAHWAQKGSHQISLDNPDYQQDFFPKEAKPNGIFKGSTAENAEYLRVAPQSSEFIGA
Fibroblast growth factor 10 (Homo sapiens), sequence (O15520 whole entry, looked up): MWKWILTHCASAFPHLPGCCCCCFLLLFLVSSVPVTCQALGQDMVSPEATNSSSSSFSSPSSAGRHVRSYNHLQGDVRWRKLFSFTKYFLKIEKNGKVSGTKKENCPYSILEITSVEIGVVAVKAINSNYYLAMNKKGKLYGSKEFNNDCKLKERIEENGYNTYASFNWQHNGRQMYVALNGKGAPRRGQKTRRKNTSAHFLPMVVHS
Dickkopf-related protein 1 (Homo sapiens), sequence (O94907 whole entry, looked up): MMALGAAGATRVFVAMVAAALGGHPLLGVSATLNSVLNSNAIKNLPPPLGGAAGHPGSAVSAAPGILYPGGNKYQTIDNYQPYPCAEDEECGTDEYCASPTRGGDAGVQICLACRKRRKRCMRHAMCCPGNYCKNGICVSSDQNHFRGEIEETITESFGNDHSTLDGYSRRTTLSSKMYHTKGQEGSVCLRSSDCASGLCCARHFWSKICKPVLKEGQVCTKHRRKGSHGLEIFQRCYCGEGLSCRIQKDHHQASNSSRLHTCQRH
Torsin-1A-interacting protein 1 (Homo sapiens), sequence (Q5JTV8 whole entry, looked up): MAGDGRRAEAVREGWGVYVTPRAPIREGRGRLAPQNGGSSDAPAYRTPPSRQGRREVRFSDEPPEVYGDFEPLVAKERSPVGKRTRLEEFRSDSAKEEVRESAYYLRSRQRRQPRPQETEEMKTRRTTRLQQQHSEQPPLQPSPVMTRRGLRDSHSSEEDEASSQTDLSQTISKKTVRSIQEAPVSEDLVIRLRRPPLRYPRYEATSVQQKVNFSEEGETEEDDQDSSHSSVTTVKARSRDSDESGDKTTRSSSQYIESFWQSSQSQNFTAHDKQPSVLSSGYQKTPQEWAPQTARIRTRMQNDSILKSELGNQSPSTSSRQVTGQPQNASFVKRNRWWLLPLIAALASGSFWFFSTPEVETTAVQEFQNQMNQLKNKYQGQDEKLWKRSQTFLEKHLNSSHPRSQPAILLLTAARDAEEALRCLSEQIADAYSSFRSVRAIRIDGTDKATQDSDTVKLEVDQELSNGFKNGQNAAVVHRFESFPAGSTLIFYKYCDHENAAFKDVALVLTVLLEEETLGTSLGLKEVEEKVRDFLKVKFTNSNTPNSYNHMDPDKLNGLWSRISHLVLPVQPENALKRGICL
Left-right determination factor 2 (Homo sapiens), sequence (O00292 whole entry, looked up): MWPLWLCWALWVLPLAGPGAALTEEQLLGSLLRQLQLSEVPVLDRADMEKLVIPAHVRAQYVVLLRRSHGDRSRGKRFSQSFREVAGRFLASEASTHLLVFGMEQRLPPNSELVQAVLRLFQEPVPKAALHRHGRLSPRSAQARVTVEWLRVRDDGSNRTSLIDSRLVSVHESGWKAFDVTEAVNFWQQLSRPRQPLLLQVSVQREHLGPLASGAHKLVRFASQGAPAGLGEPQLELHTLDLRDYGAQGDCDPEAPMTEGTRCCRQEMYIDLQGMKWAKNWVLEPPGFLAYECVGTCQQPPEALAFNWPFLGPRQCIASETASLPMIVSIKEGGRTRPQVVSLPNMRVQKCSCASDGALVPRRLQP
Alpha-bungarotoxin (Bungarus multicinctus), sequence (P60615 whole entry, looked up): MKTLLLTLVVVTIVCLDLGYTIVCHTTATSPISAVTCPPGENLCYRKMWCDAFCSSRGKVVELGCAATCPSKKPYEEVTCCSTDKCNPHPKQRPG
Follistatin-related protein 3 (Homo sapiens), sequence (O95633 whole entry, looked up): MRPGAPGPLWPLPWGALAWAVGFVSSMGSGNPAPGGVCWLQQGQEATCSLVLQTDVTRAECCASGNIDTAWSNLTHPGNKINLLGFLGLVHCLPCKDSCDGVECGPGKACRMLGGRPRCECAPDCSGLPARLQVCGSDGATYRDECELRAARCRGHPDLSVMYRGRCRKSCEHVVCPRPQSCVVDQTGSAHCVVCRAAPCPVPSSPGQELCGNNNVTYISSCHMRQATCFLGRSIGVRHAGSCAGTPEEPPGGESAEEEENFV

In the case of `C=C(COC)/C(=C/C[C@@H](OC(=O)c1ccncc1)c1cccc(OCCO)c1)c1cnc2ccccc2c1`, the composite z-score is -0.0365 in assay [1]; 0.432 in [2]; 0.347 in assay [3]; 1.48 in assay [5]; 1.3 in assay [6]; 1.65 in assay [7]. The composite z-score in assay [8] was determined as 1.65; in assay [9], 0.769; in assay [10] it was 1.81; in assay [11], 0.429; in assay [13], 1.04; in [14], 1.3. The composite z-score in [15] was -0.102; in assay [16], -0.0161; in assay [17] it was 0.259; in [18], 0.581; in assay [19] it was 1.54; in assay [20], 3.87. Also, the z-score in assay [4] was -1.36 (inactive); in [12] it was -3.87.

On to `CC(C)C(=C=CC[C@H](O)c1ccc(OCCO)cc1)C[C@H](O)c1cc(Cl)cc(Cl)c1O`, for which the composite z-score in [1] is 0.631; in [2], -0.0017; in assay [3], -0.249; in assay [5], 0.893; in [6] it was 0.741; in assay [7], 0.122. Also, the composite z-score in assay [8] was 0.699; in [9] it was -0.0061; in assay [10], 0.707; in [11], 0.927; in [13] it was 0.437; in assay [14], -0.0205. Besides, the composite z-score in assay [15] is 0.134; in assay [16], -0.0125; in assay [17], 0.191; in [18], 0.205; in assay [19] it was 0.413; in [20] it was 1.44. Besides, the z-score in [4] was -0.492 (inactive); in [12], -1.57.

With `C=CCOC(=O)[C@H]1[C@@H]2C(=O)O[C@@H](c3ccccc3)[C@@H](c3ccccc3)N2[C@@H](c2ccc(OCCOC(=O)[C@H]3C[C@H]4C(=O)N[C@@H](CCCC[N+](C)(C)C)C(=O)N4[C@H]3c3cccc(OCCO)c3)cc2)[C@]12C(=O)Nc1ccc(I)cc12`, the composite z-score in assay [1] was 1.1; in assay [2], -0.179; in [3], -0.0243; in [5], 0.809; in assay [6], 0.701; in [7], 0.335. The composite z-score in assay [8] worked out at 0.376; in assay [9] it was 0.763; in [10] it was 0.111; in assay [11], 0.62; in assay [13], 0.73; in assay [14], 0.727. Also, the composite z-score in assay [15] is 0.119; in assay [16], -0.0721; in assay [17], -0.138; in assay [18], 0.0051; in assay [19], 0.62; in assay [20], 0.113. In addition, the z-score is 0.997 (inactive) in assay [4] and -1.38 in [12].

On to `CC(C)C(=C=CC[C@@H](O)c1ccccc1OCCO)C[C@@H](O)COCc1ccccc1`, for which the composite z-score in assay [1] is 1.23; in assay [2] it was 0.469; in [3], 0.264; in assay [5], 1.35; in [6], -0.0582; in assay [7] it was 0.22. For the same molecule, the composite z-score in [8] was 0.589; in assay [9], -0.691; in assay [10] it was 1.35; in assay [11], 0.247; in assay [13], 0.639; in [14], 0.277. In addition, the composite z-score is 0.652 in assay [15]; -0.128 in [16]; -0.0769 in assay [17]; 0.583 in assay [18]; 0.573 in assay [19]; -0.345 in [20]. Further, the z-score in [4] is -2.12 (inactive); in assay [12] it was -1.21.

As for `COC(=O)C1(Cc2ccccc2)C=C2C(=C(c3ccccc3)C(=O)C2C)CN1` (stereo not given), the composite z-score in [1] is -0.208; in assay [2], 1.88; in [3], 1.39; in assay [5] it was 1.03; in assay [6], -0.731; in assay [7], -0.544. Besides, the composite z-score in [8] was -0.147; in [9] it was -0.89; in assay [10], 1.69; in assay [11], -0.964; in [13], -0.871; in assay [14], 0.648. Further, the composite z-score in assay [15] stood at 1.18; in assay [16], 1.11; in [17] it was 2.71; in assay [18], 1.05; in [19], 1.22; in assay [20], 0.0329. In addition, the z-score in [4] was 0.388 (inactive); in [12] it was -1.53.

`CN(C)CCCCNC(=O)[C@H]1C[C@H]2C(=O)N[C@@H](CCCCN(C)C)C(=O)N2[C@H]1c1cccc(OCCO)c1`: the composite z-score is 1.12 in [1]; -0.199 in assay [2]; -0.434 in assay [3]; 1.21 in assay [5]; 1.29 in assay [6]; 0.514 in assay [7]. Besides, the composite z-score in assay [8] turned out to be 1.11; in [9], 0.418; in [10], 0.0714; in [11], 1.41; in assay [13], 1.17; in assay [14], 0.477. Also, the composite z-score in assay [15] was -0.167; in assay [16], -0.036; in [17], -0.203; in [18], 0.0721; in assay [19], 0.752; in [20] it was 0.701. The z-score in [4] was -0.404 (inactive); in [12] it was 0.057.

On to `O=C1O[C@@H](c2ccccc2)[C@@H](c2ccccc2)N2[C@@H](c3ccccc3OCCO)[C@]3(C(=O)Nc4ccccc43)[C@@H](C(=O)NC[C@H](O)c3ccccc3)[C@H]12`, for which the composite z-score in assay [1] is 1.11; in assay [2] it was 0.597; in [3], 0.76; in assay [5], -0.369; in assay [6] it was 0.342; in assay [7] it was -0.528. The composite z-score in [8] is 0.0805; in assay [9] it was -0.547; in [10], -0.189; in [11], 0.705; in assay [13], -0.555; in assay [14] it was 1.08. The composite z-score in assay [15] was 0.845; in assay [16], -0.152; in assay [17], 0.0557; in assay [18] it was -0.0161; in [19], 1.35; in [20], -0.327. Moreover, the z-score is -1.66 (inactive) in [4] and -3.3 in assay [12].

In the case of `O=C(O)[C@H]1C[C@H]2C(=O)N3CCC[C@H]3C(=O)N2[C@H]1c1cccc(OCCO)c1`, the composite z-score was 1.6 in assay [1]; 0.0484 in assay [2]; 0.0998 in assay [3]; 0.262 in assay [5]; 0.486 in assay [6]; 0.0626 in assay [7]. Besides, the composite z-score was 0.384 in assay [8]; 0.884 in assay [9]; -0.0254 in assay [10]; 1.1 in assay [11]; 0.266 in assay [13]; 0.0384 in assay [14]. Also, the composite z-score was 0.286 in assay [15]; -0.0944 in [16]; -0.167 in [17]; 0.0951 in assay [18]; 0.83 in [19]; 1.67 in assay [20]. Also, the figures for the z-score in [4] and in assay [12] were -0.184 (inactive) and 1.55, respectively.
